Assay outcomes deposited in PubChem by several laboratories.
EP2 mod – modulators of human EP2 prostaglandin E2 receptor; AID 940; induction, % at 25 µM; P43116; hit rate 0.83% among 260,000; EP2-expressing cells, cAMP HTRF FRET, PGE2 co-stimulation;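 active means compounds whose cAMP rise, as percent of the full-agonist control response, exceeds 60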;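 further: rat C6 glioma line stably carrying human EP2 under a CMV promoter; the protocol text gives 20 µM as final concentration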
S1P4 antagonist – human S1P4 receptor antagonism. O95977. S1P4-expressing cells, antagonist mode, reporter read-out. inhibition, % at 4.98 µM. hit rate 0.26% among 220,000. AID 1510; in the data active means inhibition above about 29%
S1P4 ag – agonists of human S1P4 receptor. AID 1509. S1P4-expressing cell line, agonist reporter assay. O95977. hit rate 0.35% among 220,000. activation, % at 4.98 µM; in the data active means activation above about 11%
EP2 antag – EP2 receptor (human) inhibition. inhibition, % at 25 µM. P43116. C6 glioma cells expressing human EP2, cAMP TR-FRET; cells stimulated with saturating PGE2. hit rate 0.52% among 260,000;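 active means percent inhibition above 40 after rounding to a whole number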;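 further: rat C6 glioma host cells with rolipram phosphodiesterase inhibitor present; the protocol text gives 20 µM as final concentration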
Pf gametocyte – kills late stage P. falciparum gametocytes. P. falciparum stage V gametocytes, ATP luminescence, 24 h. hit rate 0.065% among 150,000. inhibition, % at 10.9 µM. AID 743093;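 active means inhibition above the mean plus 3 SD of compounds within the control limits, set per campaign, cut at about 38% in these data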
S1P3 antag – blocks the human S1P3 receptor; CHO S1P3 NFAT-BLA reporter, FRET fluorescence, antagonist mode; inhibition, % at 4.98 µM; hit rate 0.27% among 170,000; AID 485;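 active means inhibition above the plate cutoff, the mean inhibition of test wells on that plate plus 3 SD, cut at about 28% in these data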;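 further: cells challenged with S1P at its EC80 of 0.8 µM; blue over green emission ratio from cleaved BLA substrate after 4 h stimulation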
Target sequence (Q99500 whole entry, looked up): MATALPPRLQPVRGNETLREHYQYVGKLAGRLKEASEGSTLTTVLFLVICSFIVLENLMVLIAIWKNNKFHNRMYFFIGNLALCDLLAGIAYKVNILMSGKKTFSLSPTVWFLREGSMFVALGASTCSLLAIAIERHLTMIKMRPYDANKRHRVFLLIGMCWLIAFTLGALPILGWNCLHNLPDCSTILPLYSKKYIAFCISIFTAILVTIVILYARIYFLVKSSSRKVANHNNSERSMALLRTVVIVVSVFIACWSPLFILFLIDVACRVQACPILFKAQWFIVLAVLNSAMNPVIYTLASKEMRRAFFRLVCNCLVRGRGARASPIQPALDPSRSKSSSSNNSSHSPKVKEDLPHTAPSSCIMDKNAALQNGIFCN
Of the large screens only hits and unclear results are named; the others gave an inactive call. Shown are actives, neighbours in structure and some others; about 1.9% of the full set was active somewhere.

CCOc1ccccc1NC(=O)C1OC2OC3(CCCCC3)OC2C2OC3(CCCCC3)OC12 (stereo not drawn)	EP2 antag 50 (no result: S1P4 antagonist, S1P4 ag, Pf gametocyte, S1P3 antag)
COc1ccc(CN2CCC(O)(c3ccccc3F)CC2)cc1Cn1ccnc1C	none (no result: S1P4 antagonist, S1P4 ag, Pf gametocyte, S1P3 antag)
Cc1cc2cc3c(cc2nc1SCC(=O)N1CCCC1)CCC3	none (no result: S1P4 antagonist, S1P4 ag, Pf gametocyte, S1P3 antag)
Nc1cc(S(N)(=O)=O)ccc1SSc1ccc(S(N)(=O)=O)cc1N	EP2 antag 60 (no result: S1P4 antagonist, S1P4 ag, Pf gametocyte, S1P3 antag)
CCS(=O)(=O)N1Cc2ccccc2CC1C(=O)NC(C)C12CC3CC(CC(C3)C1)C2 (stereo not drawn)	EP2 mod 63 (no result: Pf gametocyte, S1P3 antag)
Nc1[nH]c(=S)[nH]c(=O)c1N=Nc1c(Br)cc(S(N)(=O)=O)cc1Br	EP2 antag 51 (no result: S1P4 antagonist, S1P4 ag, Pf gametocyte, S1P3 antag)
COc1cccc(C2/C(=C(\O)c3ccc4c(c3)OCO4)C(=O)C(=O)N2CCN(C)C)c1OC (stereo not drawn)	none
O=C(O)Cn1cc(C=C2C(=O)NC(=S)NC2=O)c2ccccc21	none (no result: S1P4 antagonist, S1P4 ag, Pf gametocyte, S1P3 antag)
C=CCc1cccc2cc(C(=O)Nc3cccc(C(=O)O)c3)c(=O)oc12	EP2 mod 100
O=C(Cn1nnc(-c2ccc(Cl)cc2)n1)Nc1ccc(N2CCOCC2)cc1	none (no result: S1P4 antagonist, S1P4 ag, Pf gametocyte, S1P3 antag)
C/C(=N\Nc1ccc(F)cc1F)c1ccccc1O	none (no result: Pf gametocyte)
CCCCC[C@H](O)/C=C/[C@H]1C=CC(=O)[C@@H]1C/C=C\CCCC(=O)O	EP2 mod 103 (no result: Pf gametocyte)
CCc1c(C)sc2ncn(C3CCN(C(=O)C(C)N4CCCC4=O)CC3)c(=O)c12 (stereo not drawn)	none (no result: S1P4 antagonist, S1P4 ag, Pf gametocyte, S1P3 antag)
O=S(=O)(c1cccs1)N1CCN(CC(O)COC2CCCc3ccccc32)CC1 (stereo not drawn)	S1P3 antag 100 (no result: EP2 antag, Pf gametocyte)
O=C1c2ccccc2C(=O)c2c1cccc2-n1nnc2ccccc21	none
CC(C)NC(=O)Cn1nc2n(CC(=O)N3C(C)CCCC3C)c3ccccc3n2c1=O (stereo not drawn)	none (no result: S1P4 antagonist, S1P4 ag, Pf gametocyte, S1P3 antag)
COCCCN1C(=O)C(O)=C(C(=O)c2ccc(C)o2)C1c1ccc(C(C)C)cc1 (stereo not drawn)	none (no result: S1P4 antagonist, S1P4 ag, Pf gametocyte, S1P3 antag)
COc1ccc(C2C(C(C)=O)=C(O)C(=O)N2CCc2ccc(OC)c(OC)c2)cc1 (stereo not drawn)	none (no result: S1P4 antagonist, S1P4 ag, Pf gametocyte, S1P3 antag)
Cc1ccc(C(=O)Nc2ccc3oc(=O)ccc3c2)cc1	none (no result: S1P4 antagonist, S1P4 ag, Pf gametocyte, S1P3 antag)
C=CCNc1ncnc2scc(-c3ccccc3)c12	none (no result: S1P4 antagonist, S1P4 ag, Pf gametocyte, S1P3 antag)
CN(C)S(=O)(=O)c1ccc(-c2csc(N/N=C/c3ccc(O)cc3)n2)cc1	EP2 antag 104
C=CCNC(=S)Nc1ccc(OC)c(S(=O)(=O)N2CCOCC2)c1	none
O=C(Nc1cccc([N+](=O)[O-])c1)c1ccc2nc(N3C(=O)CCC3=O)sc2c1	EP2 antag 85 (no result: S1P3 antag)
O=C(c1cccc2ncccc12)N1C2CCC1CC(c1ccc(F)cc1)C2 (stereo not drawn)	none (no result: S1P4 antagonist, S1P4 ag, EP2 antag, Pf gametocyte, S1P3 antag)
CCN(CC)c1ccc2cc(-c3nc4ccccc4[nH]3)c(=O)oc2c1	none (no result: Pf gametocyte)
CS[C@@]12C(=O)C[C@@]3(C)[C@@H](CC[C@@]3(O)C(=O)CO)[C@H]1CCC1=CC(=O)CC[C@]12C	EP2 antag 51 (no result: S1P4 antagonist, S1P4 ag, Pf gametocyte, S1P3 antag)
Cc1ccc2c(C)c(C(=O)Nc3c(C)n(C)n(-c4ccccc4)c3=O)oc2c1	none (no result: Pf gametocyte)
c1ccc(CCN(Cc2ccccc2)Cc2nc(C3CC3)no2)cc1	EP2 mod 62
O=C(O)CCCCCC[C@H]1C(=O)NC(=O)N1CC[C@@H](O)C1CCCCC1	EP2 mod 100 (no result: S1P4 antagonist, S1P4 ag, Pf gametocyte, S1P3 antag)
CCCn1c(C)cc(/C=C(\C#N)C(=O)OCC(=O)NC(=O)NCC)c1C	none (no result: S1P3 antag)
CCN(CC)c1ccc2nc3ccccc3[n+](CC)c2c1	EP2 antag active (no result: S1P4 antagonist, S1P4 ag, Pf gametocyte, S1P3 antag)
Cc1cccc(OCC(=O)N2CCOCC2)c1C	none (no result: S1P4 antagonist, S1P4 ag, Pf gametocyte, S1P3 antag)
C/C(=N\Nc1cc(C(F)(F)F)ccc1Cl)c1ccccc1O	EP2 mod 65
O=[N+]([O-])c1cccc(-c2csc(N/N=C/c3cccc(O)c3)n2)c1	EP2 antag 99
Clc1ccc(-c2cc3ccccc3nc2N2CCCC2)cc1	EP2 mod 64 (no result: S1P3 antag)
CCOc1ccc2[nH]c(=O)c(C(c3nnnn3C3CCCC3)N3CCCC3)cc2c1 (stereo not drawn)	none (no result: S1P4 antagonist, S1P4 ag, Pf gametocyte, S1P3 antag)
CCCc1nn(CC(=O)N2CCCC2)c(=O)c2cc3ccsc3n12	none (no result: S1P4 antagonist, S1P4 ag, EP2 antag, Pf gametocyte, S1P3 antag)
CCCCCSc1nc2c(c(=O)[nH]c(=O)n2C)n1CCc1ccccc1	S1P3 antag 102 (no result: EP2 mod, S1P4 antagonist, S1P4 ag, Pf gametocyte)
COc1nc(C)nc(C)c1Oc1ccc(Cl)cc1Cl	EP2 mod 65
COc1cc2cc(C)c3nnc(SCC(=O)Nc4cccc(C)c4C)n3c2cc1OC	none (no result: S1P4 antagonist, S1P4 ag, Pf gametocyte, S1P3 antag)
